Measurements reported in PubChem BioAssay AID488969 (Vanderbilt High Throughput Screening Facility, 2010).
In all, about 110,000 compounds were measured (“z-score”: median about -0.1, highest 2% from about 2 on). The list comes from a sample in which the highest values are over-represented; it also holds similar structures and randomly drawn compounds. The source made the active and inactive calls.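 How the source made its calls: active means z-score in the third read window above 3 or below -3; inactive means the rest.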

biological target: Metabotropic glutamate receptor 8 (Rattus norvegicus) (UniProt P70579); test: mGluR8 Gi/Go-coupled signaling modulation – cell-based, rat, thallium flux, HTS, primary screen (AID 488969); settings: HEK293 rat mGluR8, GIRK (G protein-gated inwardly rectifying potassium channel) thallium flux, FluoZin2; at 10 µM; stronger effect = higher value; submaximal glutamate (EC20) added with thallium
Sequence (P70579 whole entry, looked up): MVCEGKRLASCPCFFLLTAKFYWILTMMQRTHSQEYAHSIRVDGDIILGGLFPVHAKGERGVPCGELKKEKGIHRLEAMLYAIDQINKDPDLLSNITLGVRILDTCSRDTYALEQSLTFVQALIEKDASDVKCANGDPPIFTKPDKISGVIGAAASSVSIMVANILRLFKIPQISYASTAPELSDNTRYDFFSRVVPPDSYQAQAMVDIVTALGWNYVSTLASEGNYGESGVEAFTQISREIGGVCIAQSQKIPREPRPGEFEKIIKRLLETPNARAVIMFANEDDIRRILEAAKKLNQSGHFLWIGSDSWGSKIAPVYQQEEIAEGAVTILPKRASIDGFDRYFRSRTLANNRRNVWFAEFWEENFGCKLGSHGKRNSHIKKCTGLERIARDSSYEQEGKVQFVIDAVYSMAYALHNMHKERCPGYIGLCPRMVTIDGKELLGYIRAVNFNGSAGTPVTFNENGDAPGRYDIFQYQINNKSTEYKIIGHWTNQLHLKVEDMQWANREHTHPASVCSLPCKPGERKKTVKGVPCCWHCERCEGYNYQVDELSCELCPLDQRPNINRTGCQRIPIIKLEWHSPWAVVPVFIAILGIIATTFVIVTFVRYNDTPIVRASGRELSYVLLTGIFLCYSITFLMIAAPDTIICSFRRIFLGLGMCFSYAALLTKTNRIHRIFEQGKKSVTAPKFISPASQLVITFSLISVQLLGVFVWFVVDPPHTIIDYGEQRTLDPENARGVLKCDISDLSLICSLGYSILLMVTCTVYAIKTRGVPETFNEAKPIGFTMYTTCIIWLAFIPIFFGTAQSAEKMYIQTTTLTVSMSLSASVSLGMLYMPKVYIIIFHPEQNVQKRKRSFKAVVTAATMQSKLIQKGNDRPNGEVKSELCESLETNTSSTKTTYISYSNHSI

Row | SMILES | z-score
1 | N#CC1=C(S)N=C(N)C(c2nc(-c3ccccc3)cs2)C12CCCC2 (stereo not given) | 0.271
2 | Cc1oc(-c2ccc(Cl)cc2)nc1CN1CCC(C(=O)N2CCN(Cc3ccccc3)CC2)CC1 | 0.0945
3 | CCOc1cccc(CNCCO)c1OCc1ccc(Cl)cc1Cl | 0.93
4 | COc1ccc(CNCCC(c2ccc(F)cc2)c2ccc(OC)cc2)cc1 (stereo not given) | 3.72 (active)
5 | c1cncc(C(c2nnnn2C2CCCC2)N2CCN(Cc3ccc4c(c3)OCO4)CC2)c1 (stereo not given) | 0.0897
6 | COCC(C)n1c(SCC(=O)NNC(=O)c2ccccc2)nc2ccccc2c1=O (stereo not given) | -0.346
7 | CCC(=O)Nc1ccc(-c2csc(NNC(C)=O)n2)cc1 | -0.182
8 | CN=Cc1nc(-c2ccccc2)oc1O | 1.62
9 | CC(C)c1ccc(OCC(=O)N(c2ccccn2)C2CCCCC2)cc1 | -0.397
10 | Cc1cc(C)n(-c2nc3ccccc3nc2N2CCN(C(=O)c3ccc(Cl)cc3)CC2)n1 | -1.16
11 | CCC(C)NC(=O)C1CCN(c2nc(OC)nc(OC)n2)CC1 (stereo not given) | 0.12
12 | CC(/C=N/n1c(COc2ccccc2)n[nH]c1=S)=C\c1ccccc1 | 1.93
13 | CC(C)C(C)(C#N)NC(=O)CSc1nnc(-c2ccccc2)o1 (stereo not given) | -0.849
14 | Cc1cc(C)[n+](-c2ccc(F)cc2)c2[nH]c(=O)[nH]c(=O)c12 | 0.407
15 | COc1ccc(CNC(=O)COC(=O)c2cc(-c3ccc(Cl)s3)nc3ccccc23)cc1 | -0.432
16 | CCCCN(C)C1=Nc2cccc3cccc1c23 | 3.17 (active)
17 | O=C(Nc1ccc2c(c1)OCO2)N1CCN(C/C=C/c2ccccc2)CC1 | -0.663
18 | CC(=O)c1cccc(NC(=O)Cn2cc3c(n2)CCCC3)c1 | -0.279
19 | O=S1(=O)C[C@@H](O)[C@@H](Nc2ccc(Cl)cc2)C1 | -0.343
20 | Cc1cccc(C(=O)N2CCC(Cc3ccccc3)CC2)c1[N+](=O)[O-] | 8.23 (active)
21 | O=C(COc1ccc(S(=O)(=O)N2CCOCC2)cc1)Nc1ccccc1C(F)(F)F | 1.25
22 | Fc1cccc(F)c1CSc1nc2ccccc2[nH]1 | -0.786
23 | COc1ccc(C)cc1S(=O)(=O)N(C)CC(=O)N1CCCCCC1 | -0.534

Row | SMILES | z-score
24 | CC12CCC(C(=O)N3CCCc4ccccc43)(CC1=O)C2(C)C (stereo not given) | 3.5 (active)
25 | COc1cc(OC)cc(C(=O)N[C@H](C(=O)N2CCc3ccccc32)C(C)C)c1 | -0.177
26 | O=C(CCCc1nc(-c2ccccc2)no1)N1CCOCC1 | 0.382
27 | Oc1[nH]c2ccccc2c1N=NC(=S)NCCc1ccccc1 | 3.06 (active)
28 | Cc1nn(CC(=O)OCC(=O)Nc2ccccc2[N+](=O)[O-])c(C)c1[N+](=O)[O-] | 0.113
29 | O=C(O/N=C\c1ccc(N2CCCCC2)c([N+](=O)[O-])c1)c1c(F)cccc1F | 2.03
30 | O=C(NCCc1csc(-c2cccnc2)n1)c1cccc2ccccc12 | 0.472
31 | N#C/C(=C\c1ccc(-c2cccc(C(F)(F)F)c2)o1)C(=O)Nn1cnnc1 | -0.113
32 | O=C(CNC(=O)c1cccc(F)c1)N/N=C/c1cc(Br)ccc1OC(=O)/C=C/c1ccco1 | 2.46
33 | CS(=O)(=O)N1CCN(C/C=C/c2ccccc2)CC1 | -0.0638
34 | O=C(O)C1CCN(C(=O)c2ccccc2Cl)CC1 | -0.551
35 | COc1ccc(NC(=O)c2cccs2)cc1 | 0.303
36 | O=C(NC(=S)Nc1ccccc1N1CCOCC1)c1sc2ccccc2c1Cl | 1.18
37 | CC1CCN(S(=O)(=O)c2cc(C(=O)N3CCN(c4ncccn4)CC3)ccc2Br)CC1 | -0.827
38 | COC(=O)c1sc(N)nc1C(C)(C)C | -0.167
39 | COc1cc(CNC2CCCCCC2)cc(OC)c1O | 0.176
40 | CCc1nc(NCCCCCO)c2nnn(Cc3ccccc3F)c2n1 | -0.538
41 | Cc1ccc(NC(=S)NNC(=O)C2CC2c2ccc(C)cc2)cc1 (stereo not given) | 1.64
42 | CC1CCc2c(sc(N)c2C(=O)OC(C)C)C1 (stereo not given) | 0.201
43 | O=C(N/N=C\c1cc(Br)cs1)C1COc2ccccc2O1 (stereo not given) | 2.32
44 | CCOC(=O)c1ccc(CNCc2ccc(C)cc2)cc1 | 0.302
45 | COC(=O)c1ccccc1NC(=S)NC(NC(=O)c1ccco1)C(Cl)(Cl)Cl (stereo not given) | 15.3 (active)
46 | C=CCn1c(SCC(=O)c2cc(C)n(CCOC)c2C)nc2sc(C)c(C)c2c1=O | -0.255

Row | SMILES | z-score
47 | CCOC(=O)C1=C(c2ccccc2)OC(N)=C(C#N)C1C1CCCCC1 (stereo not given) | -0.435
48 | O=C(NC(=S)Nn1cnc2c(cnn2-c2ccccc2)c1=O)c1ccc(Cl)cc1 | 0.0584
49 | Cn1nc(C(=O)NCc2ccccn2)c2ccccc2c1=O | -0.406
50 | O=S(=O)(Nc1ccccc1N1CCCCC1)c1ccc(Cl)s1 | 3.45 (active)
51 | CCCCC(=O)Nc1nn(CCC)c2nc3ccccc3cc12 | -1.22
52 | CCNC(=S)Nc1ccc(Cl)cc1Cl | 0.108
53 | O=C(CNC(=O)c1ccccc1F)NCCOc1cccc(Cl)c1Cl | -0.0129
54 | Cc1cccc(C(=O)NC(=S)NNC(=O)c2cccs2)c1 | 5.42 (active)
55 | O=C(O)CCn1c(SCc2cccc3ccccc23)nc2ccccc21 | 2.1
56 | COCCNC(=O)c1cc2ncc(Br)cn2n1 | 0.00586
57 | Cc1cc(C(=O)CSc2nc3ccccc3o2)c(C)n1CC1CCCO1 (stereo not given) | -0.415
58 | O=C(COC(=O)c1cc(-c2cccs2)nn1-c1ccccc1)Nc1ccc(Cl)c([N+](=O)[O-])c1 | 0.0111
59 | CC1CCCC(C)N1C(=O)CSc1nnnn1-c1cccc2c1CCCC2 (stereo not given) | -0.621
60 | COc1ccc(S(=O)(=O)CCc2nnc(NC(=O)c3cccs3)s2)cc1 | -0.075
61 | Cc1cccc(C)c1-n1c(C)cc(/C=C2\NC(=O)NC2=O)c1C | -0.96
62 | CC1CCCC(C)N1c1nnc(NC(=O)c2cc(-c3ccc(Br)cc3)on2)s1 (stereo not given) | 2.04
63 | COc1ccccc1N1CCSC1C(N)=O (stereo not given) | 0.0543
64 | Cc1ccc2c(Cl)cc(Cl)c(OCC(=O)Nc3cc(S(=O)(=O)N(C)C)ccc3C)c2n1 | -0.0675
65 | CCC(N1CCOC1=O)S(=O)(=O)c1ccc(C)cc1 (stereo not given) | -0.148
66 | O=c1c2c(nc3c(-c4ccc(Cl)cc4)c[nH]n13)CCCC2 | 12 (active)
67 | O=C(OCc1ccccc1)C1CCCN1C(=O)c1cccs1 (stereo not given) | -0.219
68 | Cc1cc(/C=N\NC(=O)CC(=O)NC2CCCCC2)c(C)n1-c1cccc(Cl)c1Cl | -0.438
69 | Fc1ccc(NC(=S)NCc2ccccc2Cl)cc1 | 1.74

Row | SMILES | z-score
70 | Cc1cccc(/C=N/n2c(-c3ccncc3)n[nH]c2=S)c1 | -0.531
71 | COc1ccc(-c2cc(-c3ccc(F)cc3)nc(N3CCN(C)CC3)n2)cc1 | 0.083
72 | C=CCNC(=S)N/N=C(\C)c1cc(OC)c(OC)c(OC)c1 | -0.183
73 | Cc1cc(NS(=O)(=O)c2ccc(NC(=S)NC(=O)c3ccccc3)cc2)no1 | 2.22
74 | O=C(NCc1nnc(SCC(=O)N2CCN(c3ccccc3)CC2)o1)c1ccco1 | -0.268
75 | Cc1noc(/C=C/N(C)C)c1S(=O)(=O)N(C)CC(=O)NC1CCCCC1 | 2.18
76 | NC(=O)SCC(=O)Nc1cccc(Cl)c1 | 2.86
77 | Cc1cccc(NC(=O)C2CCCC2)c1 | 0.277
78 | COc1ccc(C(CCNCc2ccccc2F)c2ccc(F)cc2)cc1 (stereo not given) | 3.61 (active)
79 | CC(OC(=O)CCCN1C(=O)c2ccccc2C1=O)C(=O)Nc1ncc(Cl)cc1Cl (stereo not given) | 2.08
80 | CCC1CCCCN1C(=O)CSc1nnc(-c2cccs2)o1 (stereo not given) | 0.801
81 | CN(CC(O)COc1ccc(OCC(O)CN(C)C2CCCCC2)cc1)C1CCCCC1 (stereo not given) | 1.64
82 | O=C(NN=C1c2ccccc2-c2ccccc21)c1ccccc1Br | 5.82 (active)
83 | Cc1ccc(C)c(NC(=S)NNC(=O)c2ccco2)c1 | -0.0706
84 | CC1Nc2nc(N(C)C)[nH]c(=O)c2NC1C (stereo not given) | 0.838
85 | CCCCN(CCCC)C(=O)c1ccccc1NC(=O)CN1C(=O)c2ccccc2C1=O | -0.366
86 | CC(=O)Nc1ccc(SCC(=O)c2cc(C)n(-c3ccccc3F)c2C)cc1 | 4.45 (active)
87 | CCCNC(=O)C(Cc1ccccc1)NS(=O)(=O)c1ccc2c(c1)CCC(=O)N2 (stereo not given) | 0.179
88 | Cc1c(NC(=O)CSc2ncn[nH]2)c(=O)n(-c2ccccc2)n1C | 0.565
89 | CCOc1ccccc1Nc1ncccc1C(=O)N1CCCC1 | 1.1
90 | O=C1CC(c2ccc(S(=O)(=O)Nc3cc(C(F)(F)F)cc(C(F)(F)F)c3)cc2)CN1 (stereo not given) | 0.112
91 | O=C1CCCCC(=O)c2ccccc2N1 | 2.21
92 | CC1(C)CC(=O)C(N=Nc2ccc(Cl)cc2)=C(O)C1 | -0.154

Row | SMILES | z-score
93 | Cc1ccc(Cn2c(=N)n(CC(O)c3ccco3)c3ccccc32)cc1 (stereo not given) | 1.09
94 | Cc1cc(C)cc(SCc2noc(C(=O)NCC3CCCO3)c2C(=O)O)c1 (stereo not given) | -0.238
95 | O=S(=O)(c1ccc(N2CCC(c3ccc(Cl)cc3)=N2)cc1)N(CCO)CCO | -0.748
96 | CCCCN(CCCC)c1nc2ccccc2nc1C(C#N)C(=O)NCCCOC (stereo not given) | 6.64 (active)
97 | CCOc1cc(C)cc2oc(=O)cc(-c3ccccc3)c12 | 0.0205
98 | Fc1ccc(-c2cc(-c3nnc4n3CCCCC4)c3ccccc3n2)cc1 | -0.316
99 | COc1ccc(C)cc1NC1=C(Cl)C(=O)N(C2CCCCC2)C1=O | -0.0567
100 | Cc1ccc(OCC(=O)N2N=C(C(F)(F)F)CC2(O)C(C)(C)C)cc1C (stereo not given) | 3.56 (active)
101 | CSc1nc(-c2ccccc2)nc(SC)c1C(C)=O | -0.493
102 | O=C(O)Cc1c(O)ccc2ccccc12 | -0.0548
103 | COc1cccc(C2CC(c3ccc(Cl)cc3)n3nc(N)nc3N2)c1 (stereo not given) | 0.802
104 | CCOC(=O)c1c(C)n(C)c2ccc(O)c(CN3CCC(C)CC3)c12 | 3.63 (active)
105 | Cn1c(N2CCC(C(N)=O)CC2)nc2c1c(=O)n(Cc1ccc(Cl)cc1)c(=O)n2C | -0.154
106 | Fc1ccc(NC(=S)N2CCCC2)cc1 | -0.0754
107 | CC(=O)N(c1nc(CCl)cs1)c1c(C)cc(C)cc1C | 1.43
108 | CCn1c(-c2csc3c2CCCC3)n[nH]c1=S | -0.181
109 | CCOC(=O)c1c(NC(=O)C2CCCO2)sc(C(N)=O)c1C (stereo not given) | -0.0328
110 | Cc1c(NC(=O)C(=O)/C=C(\O)c2ccc(Cl)cc2)c(=O)n(-c2ccccc2)n1C | 2.16
111 | Cc1ccc(-c2nn(C)c(=O)c3ccccc23)cc1CNS(C)(=O)=O | -0.0971
112 | Cc1nc2cc(N3CCCCC3)c(NC(=O)c3ccncc3)cc2c(=O)n1Cc1ccc(Cl)cc1 | -0.37
113 | O=C(CCSCCc1ccccn1)Nc1ccc(Br)cc1F | -0.191
114 | CCOC(=O)c1c(C)[nH]c(C(=O)/C(C#N)=C/c2ccc(OC(F)F)c(OC)c2)c1C | -0.315
115 | CCOc1ccc(/C=C/C(=O)NCCc2ccc(OC)c(OC)c2)cc1 | -0.114
